This is an account of results in PubChem BioAssay (Tox21).

The nature of test [1]: qHTS assay to identify small molecule agonists of H2AX - cell viability counter screen (AID 1224847; calls by dose curve; also: nearly all actives have a fitted effect of over 30% in size; also: potency is read from the fitted curve at half-maximal effect). In outline:
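Compounds tested at 15 concentrations were incubated 3 hr at 37C with wild-type CHO-K1 cells; cellular ATP-based luminescence (CellTiter-Glo) indicated viability.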

Test [2] is described as follows: qHTS assay to identify small molecule antagonists of the estrogen related receptor (ERR) signaling pathway from Tox21 library (AID 1224848). Also: nearly all actives have a fitted effect of over 50% in size. Also: potency is read from the fitted curve at half-maximal effect. Put shortly:
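Antagonist-mode screen of the Tox21 10K library in an NTP-provided ERR reporter cell line; 18 h compound exposure at 37 C, luminescence measured with ONE-Glo.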
In general terms: Quantitative high-throughput screening tests each substance at several concentrations.

The nature of test [3]: qHTS assay to identify small molecule agonists of the estrogen related receptor (ERR) signaling pathway from Tox21 library (AID 1224849; calls by dose curve; also: nearly all actives have a fitted effect of over 15% in size). The note with it: ERR reporter cell line, ONE-Glo luciferase, 18 h. In outline:
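Agonist signal is luciferase luminescence from an ERR reporter cell line treated 18 h at 37 C with DMSO-dissolved compounds, read 30 min after ONE-Glo addition at room temperature.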

A short description of test [4]: qHTS RealTime-Glo MT Cell Viability Assay in HepG2 cells - 24 hour (AID 1224867). Also: nearly all actives have a fitted effect of over 50% in size. Also: potency is read from the fitted curve at half-maximal effect. In outline: (§1)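 Real-time, nonlytic viability: 600 HepG2 cells/well mixed with NanoLuc enzyme plus prosubstrate; 5 h settle, compound (DMSO) added by pintool; luminescence monitored over 40 h at 37 C.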
A short description of test [5]: qHTS RealTime-Glo MT Cell Viability Assay in HEK293 cells - 32 hour (AID 1224868). Also: nearly all actives have a fitted effect of over 50% in size. Also: potency is read from the fitted curve at half-maximal effect. In outline: (§2)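 Cells + reagent dispensed (600 cells/well, HEK293) → 5 h at 37 C/5% CO2 → 23 nL compound in DMSO pinned → 40 h at 37 C → luminescence read at 0, 8, 16, 24, 32, 40 h.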
A short description of test [6]: A CellTox Green Cytotoxicity Assay to monitor cytotoxicity in HEK293 cells - 0 hour (AID 1224869). Also: nearly all actives have a fitted effect of over 50% in size. In outline:
(§3)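 Cytotoxicity was tracked continuously in HEK293 cells by a DNA-binding dye excluded from viable cells. Compounds were transferred in DMSO 5 h after seeding; fluorescence was recorded at intervals up to 40 h.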

A short description of test [7]: qHTS RealTime-Glo MT Cell Viability Assay in HepG2 cells - 40 hour (AID 1224870). Also: nearly all actives have a fitted effect of over 50% in size. Also: potency is read from the fitted curve at half-maximal effect. In outline: (§4)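 Real-time viability: cells seeded at 600 per well together with NanoLuc and cell-permeant prosubstrate, compounds added after 5 h incubation. Luminescence tracked at 0, 8, 16, 24, 32 and 40 h of exposure.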
Test [8] is described as follows: A CellTox Green Cytotoxicity Assay to monitor cytotoxicity in HEK293 cells - 40 hour (AID 1224871). Also: nearly all actives have a fitted effect of over 45% in size. Also: potency is read from the fitted curve at half-maximal effect. In outline: as §3
Test [9] is described as follows: qHTS RealTime-Glo MT Cell Viability Assay in HEK293 cells - 16 hour (AID 1224872). Also: nearly all actives have a fitted effect of over 50% in size. Also: potency is read from the fitted curve at half-maximal effect. Put shortly: as §2
Test [10] in a line: qHTS RealTime-Glo MT Cell Viability Assay in HepG2 cells - 8 hour (AID 1224873). Also: nearly all actives have a fitted effect of over 55% in size. Also: potency is read from the fitted curve at half-maximal effect. Put shortly: as §4
Test [11] can be described thus: qHTS RealTime-Glo MT Cell Viability Assay in HEK293 cells - 40 hour (AID 1224874). Also: nearly all actives have a fitted effect of over 50% in size. Also: potency is read from the fitted curve at half-maximal effect. The note with it: RealTime-Glo luminescence; max response: stronger effect = lower value. Put shortly: (§5)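 Nonlytic bioluminescent viability monitoring. HEK293 at 600 cells/well with reagent; 5 h settle; compound transfer by pintool; plates held at 37 C and read at set time points.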
The nature of test [12]: A CellTox Green Cytotoxicity Assay to monitor cytotoxicity in HEK293 cells - 24 hour (AID 1224875). Also: nearly all actives have a fitted effect of over 45% in size. Also: potency is read from the fitted curve at half-maximal effect. In outline:
as §3

Test [13] can be described thus: A CellTox Green Cytotoxicity Assay to monitor cytotoxicity in HepG2 cells - 16 hour (AID 1224876). Also: nearly all actives have a fitted effect of over 45% in size. Also: potency is read from the fitted curve at half-maximal effect. In outline:
(§6)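 Real-time, homogeneous cytotoxicity readout: dead-cell DNA staining by CellTox Green in HepG2 monolayers, fluorescence measured at timed intervals up to 40 h of continuous compound exposure.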

Test [14] can be described thus: qHTS RealTime-Glo MT Cell Viability Assay in HepG2 cells - 32 hour (AID 1224877). Also: nearly all actives have a fitted effect of over 55% in size. Also: potency is read from the fitted curve at half-maximal effect. Put shortly:
as §1

Test [15] in a line: A CellTox Green Cytotoxicity Assay to monitor cytotoxicity in HepG2 cells - 24 hour (AID 1224878). Also: nearly all actives have a fitted effect of over 45% in size. Also: potency is read from the fitted curve at half-maximal effect. In outline:
as §6

The nature of test [16]: A CellTox Green Cytotoxicity Assay to monitor cytotoxicity in HepG2 cells - 40 hour (AID 1224879). Also: nearly all actives have a fitted effect of over 40% in size. Also: potency is read from the fitted curve at half-maximal effect. Put shortly: as §6
Test [17] in a line: qHTS RealTime-Glo MT Cell Viability Assay in HEK293 cells - 0 hour (AID 1224880). Put shortly: as §5
Test [18] in a line: A CellTox Green Cytotoxicity Assay to monitor cytotoxicity in HEK293 cells - 32 hour (AID 1224881). Also: nearly all actives have a fitted effect of over 40% in size. Also: potency is read from the fitted curve at half-maximal effect. In outline:
as §3

Test [19] in a line: A CellTox Green Cytotoxicity Assay to monitor cytotoxicity in HepG2 cells - 0 hour (AID 1224882). Also: nearly all actives have a fitted effect of over 35% in size. In outline:
as §6

Test [20] in a line: A CellTox Green Cytotoxicity Assay to monitor cytotoxicity in HepG2 cells - 32 hour (AID 1224883). Also: nearly all actives have a fitted effect of over 50% in size. Also: potency is read from the fitted curve at half-maximal effect. In outline: as §6

Values joined by “and” are separate entries in the source; they are usually repeats but may differ in a detail not shown here. Equal entries are not always repeated. Records with an inconclusive call do not appear. Some compounds were tested as several samples or in several runs, with calls that do not always agree. Active and inactive are the calls of the source. Unless noted, calls follow the shape of the dose curve; as a rule, active = well fitted curve in the direction sought with a large enough effect in the repeat runs; inconclusive = weak or mixed curves; inactive = no such curve, though single readings can be large; an effect the other way counts as inactive or inconclusive.
% is scaled to controls: 0 for no effect and ±100 for the full control effect.

As for `CCNc1nc(Cl)nc(NCC)n1`, the Potency entry in test [1], in test [2], in test [4], in test [5], in [6] and in test [7] was “inactive” each time. In addition, the Potency result in [8], in test [9], in test [10], in [12], in test [13] and in test [14] was “inactive” each time. Moreover, the Potency result in test [15], in test [16], in [18], in test [19] and in test [20] was “inactive” throughout. Moreover, the activity change, positive = activation in test [3] (at 42.5 µM (top of the series)) is -12% (inactive); in test [3] (at 92.4 µM (top of the series)), -3.33% (inactive) and -18.8% (inactive). Also, the max response in test [11] is -0.397% (inactive) and 5.74% (inactive) and 5.58% (inactive). In addition, in [17], the outcome was inactive.

In the case of `CC(=O)[O][Hg][c]1ccccc1`, the Potency was 3.16 µM (active) and 5.66 µM (active) and 24.7 µM (active) in test [1]; 2.15 µM (active) and 3.44 µM (active) and 5.96 µM (active) in [2]; 1.72 µM (active) and 1.95 µM (active) and 1.07 µM (active) in test [4]; 306 nM (active) and 977 nM (active) and 239 nM (active) in test [5]; 1.93 µM (active) and 1.95 µM (active) and 1.07 µM (active) in test [7]; 433 nM (active) and 1.1 µM (active) and 213 nM (active) in [8]. Further, the Potency in [9] is 344 nM (active) and 1.1 µM (active) and 268 nM (active); in test [10], 1.93 µM (active) and 1.74 µM (active) and 1.07 µM (active); in test [11], 306 nM (active) and 977 nM (active) and 213 nM (active); in test [12], 863 nM (active) and 1.38 µM (active) and 1.07 µM (active); in test [13], 1.72 µM (active) and 2.45 µM (active) and 1.51 µM (active); in test [14], 1.72 µM (active) and 1.95 µM (active) and 1.07 µM (active). In addition, the Potency in [15] was 1.93 µM (active) and 2.45 µM (active) and 1.34 µM (active); in test [16], 1.22 µM (active) and 1.95 µM (active) and 1.07 µM (active); in test [18], 611 nM (active) and 977 nM (active) and 213 nM (active); in test [20], 1.53 µM (active) and 1.95 µM (active) and 1.07 µM (active). For the same compound, the activity change, positive = activation in test [3] (at 42.5 µM (top of the series)) is -71% (inactive); in test [3] (at 92.4 µM (top of the series)) it was -80.3% (inactive) and -73.5% (inactive). Also, the Potency entry in test [6] and in test [19] was “inactive” throughout. The result in [17] was inactive.

Turning to `O=C(O)CC(O)(CC(=O)O)C(=O)O`, the Potency result in [1], in test [4], in test [5], in test [6], in test [7] and in test [8] was “inactive” in each case. In addition, the Potency result in test [9], in test [10], in [12], in test [13], in test [14] and in test [15] was “inactive” in each case. The Potency entry in [16], in test [18], in test [19] and in test [20] was “inactive” throughout. In [11], the max response is 6.24% (inactive) and 7.96% (inactive) and 3.83% (inactive). Besides, the compound was classed as inactive in test [17].

With `OCCOc1ccccc1`, the Potency entry in [1], in test [2], in test [5], in test [6], in [7] and in [8] was “inactive” in each case. In addition, the Potency result in test [9], in test [10], in [12], in test [13], in test [14] and in [15] was “inactive” in each case. Further, the Potency entry in test [16], in [18], in test [19] and in [20] was “inactive” throughout. Besides, the activity change, positive = activation was 7.59% (inactive) in test [3] (at 42.5 µM (top of the series)); -33.2% (inactive) and 4.84% (inactive) in test [3] (at 92.4 µM (top of the series)). Besides, the max response in test [11] is -3.05% (inactive) and 0.273% (inactive) and 2.22% (inactive). Besides, in [17], the compound was called inactive.

Regarding `CCCCn1cc[n+](C)c1C`, the Potency entry in [1], in test [4], in test [5], in test [6], in test [8] and in test [9] was “inactive” in each case. Further, the Potency entry in [10], in [12], in [13], in test [15], in test [16] and in test [18] was “inactive” in each case. Besides, the Potency entry in [19] and in test [20] was “inactive” throughout. Further, the Potency result in test [7] was “inactive and 22.1 µM (active)”; in test [14], “inactive and 44.2 µM (active)”. For the same compound, the max response in [11] is -1.35% (inactive) [middle of 6 runs]. The outcome in test [17] was inactive.
